Molecules are shown by their SMILES.

The nature of the assay: calcein-AM signal in unstimulated myeloma cells – cell-based, calcein-AM fluorescence, 48 h, PK04 Diversity Set, profiling panel (AID 1166).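 Also: cells grown under basal conditions without added stimulus; test concentration not given here.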 The settings on record: RPMI8226 myeloma viability, higher = more signal.
`COCCCNC(=O)[C@@]1(Sc2ccc(C)cc2)CC(=O)N(Cc2ccccc2)[C@@H]1c1ccc(CO)cc1I`: the z-score was -1.94.
The value for `COC(=O)[C@H](C)NC(=O)CCC1CC(OC(=O)NCCc2ccc(F)cc2)CC2(CCCC(COC(=O)NCC(c3ccccc3)c3ccccc3)O2)O1` (stereo partly specified) was -3.43.
On to `COc1ccccc1CN1C(=O)c2ccccc2[C@@H](C(=O)NCC(F)(F)F)[C@@H]1c1ccc(CO)cc1`, for which the z-score was 1.04.
Next, `Cc1cc2c(c(=O)o1)[C@H](O)[C@H]1O[C@H]1C2=O`: -2.96.
The value for `CCN(CC)c1ccc(N2CC=CC34O[C@@H]5/C=C\CCC(C)OC(=O)C5[C@H]3C(=O)N(CCCO)[C@@H]4C2=O)cc1` (stereo partly specified) was 0.264; that for `O=C1O[C@@H](c2ccccc2)[C@@H](c2ccccc2)N2[C@@H](c3ccccc3OCCO)[C@]3(C(=O)Nc4ccc(C#CCCO)cc43)[C@@H](C(=O)O)[C@H]12` was -1.98; that for `COc1ccc([Si](C)(C)[C@@H]2[C@@H](CC(=O)N3CCC[C@H]3CO)O[C@]3(C(=O)N(Cc4cccc(N5CCC5=O)c4)c4ccccc43)[C@H]2C)cc1` was -4.33.
Next, `CC(C)(C)N1CC=CC23O[C@@H]4C=CCCOC(=O)C4[C@H]2C(=O)N(CCCCCO)[C@@H]3C1=O` (stereo partly specified): 0.227.
As for `COc1cccc([C@@H]2Oc3ccc(Br)cc3C(=O)[C@H]2O)c1`, the z-score is -1.73.
The value for `CO[C@H]1COC(=O)[C@@H]2CCCN2C(=O)CC=C[C@@H](C)[C@H](OC)COC(=O)CC=C[C@@H]1C` was 0.84.
The value for `CC(CCN1CCc2nc(-c3ccccc3)c(-c3ccccc3)cc2C1)=NO[C@H](C)c1cn([C@@H]2COC[C@H]2O)nn1` was -0.283; that for `COC(=O)[C@H]1COC(c2ccc(OCCCO)cc2)=N1` was -0.231; that for `O=C1[C@H]2[C@H]3[C@H](O)[C@H](O)CC(=NOC[C@@H](O)COCc4ccco4)[C@H]3CC[C@H]2C(=O)N1Cc1ccc2c(c1)OCO2` was -0.334.
Next, `CC[C@@H](c1ccccc1)n1c(=O)n2n(c1=O)[C@H]1[C@H](O)[C@@H]3O[C@@H]3C(=NOCC=C(C)CCC=C(C)C)[C@H]1CC2`: -3.74; `C[C@@H](c1ccccc1)N1C(=O)[C@H]2[C@H]3[C@H](O)[C@H](O)CC(=NOC[C@@H](O)COCc4ccco4)[C@@H]3CC[C@H]2C1=O`: -0.873; `CO[C@H]1O[C@H](CO)[C@@H](OC(=O)Nc2ccc3c(c2)OCO3)[C@H](OC(=O)Nc2ccccc2-c2ccccc2)[C@@H]1OC(=O)Nc1ccccc1-c1ccccc1`: -0.775.
Consider `NCCCCCNC(=O)[C@@H]1C[C@@H]2C(=O)N3CCC[C@H]3C(=O)N2[C@@H]1c1cccc(OCCO)c1`, for which the z-score was 0.0959.
The value for `C[C@@H]1C=CCC(=O)OC[C@H](C)C(=O)N2CCC[C@H]2C(=O)OC1` was -0.665; that for `CCCC=C(CCC)[C@@H](NC(=O)c1ccc(-c2ccccc2)cc1)c1ccc(C(=O)OC)cc1` was -1.62.
The value for `CCOC(=O)[C@H](Cc1ccccc1)NC(=O)CCC1CC(OC(=O)NCc2ccc3c(c2)OCO3)CC2(CCCC(COC(=O)NCC3CCCCC3)O2)O1` (stereo partly specified) was -2.09.
Next, `COc1ccc(COC(=O)NN=C2C[C@@H](O)[C@@H](O)[C@@H]3[C@@H]4C(=O)N(c5ccc(F)cc5F)C(=O)[C@@H]4CC[C@@H]23)cc1`: -0.952; `CC(C)[C@@H](OCc1ccccc1)[C@H](C)C=NO[C@H](C)c1cn([C@H](CO)Cc2ccccc2)nn1`: 0.153.
In the case of `COC(=O)[C@H](C)NC(=O)CCC1CC(OC(=O)NCc2cccc3ccccc23)CC2(CCCC(COC(=O)NCCc3ccc(Cl)cc3)O2)O1` (stereo partly specified), the z-score was -0.94.
Next, `COc1ccc(-c2nc3c(c4c2C[C@H](C)OC4)CN(CCC(C)C)CC3)cc1`: -0.234; `O=C(NN=C1C[C@@H](O)[C@@H](O)[C@@H]2[C@@H]3C(=O)N(c4cccc(Oc5ccccc5)c4)C(=O)[C@@H]3CC[C@H]12)OCc1ccccc1`: -0.363; `CCOC(=O)CCN1C(=O)[C@H]2[C@H]3[C@H](O)[C@H](O)CC(=NNC(=O)OCc4ccc(OC)cc4)[C@@H]3CC[C@H]2C1=O`: 0.0819.
Next, `CCN1C(=O)[C@H]2[C@H]3[C@H](O)C=CC(=O)[C@@H]3CC[C@H]2C1=O`: 0.197.
`C=C(CCCC)C(=O)CC[C@@H](OC(C)=O)c1cccc(OCCO)c1`: the z-score is -2.28.
As for `O=C1C[C@]2(c3ccc([N+](=O)[O-])cc3)C(=O)N(CCN3CCOCC3)c3cc(CO)ccc3[C@H]2N1CC12CC3CC(CC(C3)C1)C2`, the z-score is -1.96.
The value for `[N-]=[N+]=NCc1ccccc1[C@@H]1OC(c2ccc(OCCCO)cc2)=N[C@]1(Cc1ccccc1)C(=O)N1CCOCC1` was -0.275; that for `CC(C)N1CC=CC23O[C@@H]4C=CCCOC(=O)C4[C@H]2C(=O)N(CCCCCCO)[C@@H]3C1=O` (stereo partly specified) was 0.788; that for `CCCNC(=O)[C@@H]1c2ccccc2C(=O)N(Cc2ccccc2Cl)[C@H]1c1ccc(CO)cc1` was 1.23.
Next, `CCN1C(=O)[C@H]2[C@H]3[C@H](O)[C@H](O)CC(=NOCc4ccccc4)[C@H]3CC[C@H]2C1=O`: -0.644.
The value for `C[C@H](c1ccccc1)N1C(=O)[C@H]2[C@H]3[C@H](O)[C@H](O)CC(=O)[C@@H]3CC[C@H]2C1=O` was 0.299; that for `COC(=O)C1=C(C)[C@@H](O)[C@@H](C)[C@H](c2c(OC)c(OC)c(C)c(OC)c2OC)O1` was -0.976.
On to `CC(=O)OC[C@H]1O[C@H](CC=NOC[C@@H](C)[C@H](OCc2ccccc2)C(C)C)C=C[C@@H]1OC(C)=O`, for which the z-score is 0.128.

The record behind these values is PubChem BioAssay.
